Active and inactive are the calls of the source.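 Rule for the calls: active = neuropeptide S receptor blocker with IC50 at or below 10 µM; inconclusive = IC50 above 10 µM but below 20 µM; inactive = IC50 of 20 µM or more.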
Each compound was assayed against Neuropeptide S receptor (Homo sapiens) (UniProt Q6W5P4) (assay: qHTS for Antagonists of the Neuropeptide S Receptor: SAR in ERK). Details: CHO-NPSR cells, NPS-induced pERK1/2 HTRF.
Description: Neuropeptide S receptor (NPSR), previously known as GPR154, is a recently de-orphanized G protein coupled receptor. Its endogenous ligand is the 20 amino acids peptide Neuropeptide S (NPS). […] NPS and its receptor are found in various tissues. Specifically they are highly expressed in brain areas that have been implicated in modulation of arousal, stress and anxiety. Central administration of NPS in mice produces an unusual profile of activity by inducing wakefulness and arousal, while at the same time suppressing anxiety. Therefore, NPSR may represent a novel drug target for the treatment of sleep and anxiety disorders. To identify NPSR antagonists, we developed a cell-based assay with transfected NPS receptor. NPS can stimulate the production of cAMP as well as release intracellular calcium in Chinese hamster ovary cells stably expressing NPS receptor. This change in intracellular calcium can be detected using a calcium indicator dye on a calcium imaging plate reader system (FDSS). […] Reinscheid et al. have demonstarted that the binding of NPS to NPSR activates the phosphorylation of the MAPK extracellular regulated kinase (ERK). Thus NPSR antagonists of ERK activation should reduce ERK phosphorlyation is a dose dependent manner NIH Chemical Genomics Center [NCGC] NIH Molecular Libraries Probe Production centers Network [MLPCN] MLPCN Grant: DA026210 Assay Submitter (PI): Heilig, Markus Alexander
Intracellular pERK1/2 levels were measured using a time-resolved fluorescence resonance energy transfer (TR-FRET) assay by a HTRF Cellul'erk kit (Cisbio, MA). The CHO cells overexpressing NPSR were seeded at 200 microL/well with 25,000 cells in white, tissue culture treated clear bottom 96-well plates (Greiner Bio-One, NC). Following overnight incubation at 37 masculineC with 5% CO2, the growth medium was replaced with 100 microL /well Opti-MEM medium (ATCC, VA) and incubated at 37 degrees C with 5% CO2 for an additional 4 hours. The compounds prepared in 100% DMSO were added to assay plates at 1 microL/well. The assay plates were incubated for 10 min at 37 degrees C with 5% CO2 and NPS solution (2 nM NPS peptide prepared in the Opti-MEM medium with 0.2 % BSA and 0.005 % Tweeen-20) was then added at 100 microL/well. After a 20 min incubation at 37 degrees C with 5% CO2, the media was aspirated and the place plates were placed on ice for 5 min followed by the addition of 50 microL/well of 1 cell lyses solution. The plates were then incubated at room temperature while gently rocking (for mixing) for 15 min. […] After overnight incubation at room temperature in the dark, the plates were measured using the EnVision plate reader similarly as that of cAMP assay.

Neuropeptide S receptor (Homo sapiens), sequence (Q6W5P4 whole entry, looked up): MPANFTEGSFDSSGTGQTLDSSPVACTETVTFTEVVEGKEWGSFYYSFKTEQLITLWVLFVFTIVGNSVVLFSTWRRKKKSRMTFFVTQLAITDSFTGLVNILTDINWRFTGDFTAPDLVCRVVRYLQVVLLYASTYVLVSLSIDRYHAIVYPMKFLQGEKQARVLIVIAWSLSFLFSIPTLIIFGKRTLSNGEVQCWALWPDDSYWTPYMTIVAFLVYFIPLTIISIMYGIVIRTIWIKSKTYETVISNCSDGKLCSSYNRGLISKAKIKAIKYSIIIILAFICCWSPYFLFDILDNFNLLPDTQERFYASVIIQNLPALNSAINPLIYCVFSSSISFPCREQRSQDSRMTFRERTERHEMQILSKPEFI

| SMILES | IC50 |
| --- | --- |
| O=C1OC(c2ccccc2)(c2ccccc2)N2CCN(C(=O)NCc3ccc(F)cc3)CC12 (centres undefined) | 0.0158 µM (active) |
| COc1ccc(C2c3c(ncn(CCN4CCOCC4)c3=N)Oc3ccc4ccccc4c32)cc1OC (centres undefined) | 0.0597 µM (active) |
| Cc1c(P(=S)(c2ccccc2)c2ccccc2)[n+]2ccccc2n1C/C=C/c1ccccc1 | 0.0093 µM (active) |
| CCC(C)(CCN1CCOCC1)N(Cc1cc2ccccc2n(C)c1=O)C(=O)C1CCCCC1 (centres undefined) | 0.009 µM (active) |
